We go through five compounds from PubChem BioAssay.

Structures are written as SMILES. Active and inactive are the calls of the source.

Assay [1] is described as follows: optical density shifts of acrAB sulA E. coli – strain DRC41, OD650, 48 h, E. coli filamentation inducer project, primary screen (AID 1152).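 Further: E. coli MC1000 strain DRC41 lacking acrAB efflux pump and sulA.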 As to conditions: higher = more signal, called active from +8 up or from −8 down.
Assay [2] can be described thus: probe aLefty1 binding on compound microarray – biochemical, small-molecule microarray, 635/667 nm fluorescence, primary screen (AID 1153).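 Further: score merges spot fluorescence with signal-to-noise ratio from the scanned slide images.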 Particulars: higher = more signal.
A short description of assay [3]: plasmodial surface anion channel blockers, osmotic lysis – cell-based, P. falciparum Indochina, OD700, 1 h, primary screen (AID 1154). Particulars: P. falciparum Indochina infected RBC osmotic lysis, higher = more signal, called active from +8 up or from −8 down.
Assay [4] is described as follows: plasmodial surface anion channel blockers, osmotic lysis – cell-based, P. falciparum Indochina, OD700, 2 h, primary screen (AID 1155).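 Further: lysis reports solute entry through the parasite surface anion channel PSAC.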 As to conditions: P. falciparum Indochina infected erythrocytes, higher = more signal, called active from +8 up or from −8 down.
A short description of assay [5]: changes in parasitized red cell lysis, either direction – P. falciparum Indochina, OD700, 3 h, PSAC antagonist project, primary screen (AID 1156). As to conditions: P. falciparum-infected erythrocytes, osmotic lysis, higher = more signal, called active from +8 up or from −8 down.
The nature of assay [6]: plasmodial surface anion channel blockers, osmotic lysis – cell-based, P. falciparum Indochina, OD700, 18 h, primary screen (AID 1157). Particulars: P. falciparum Indochina infected erythrocytes, osmotic lysis OD700, 18 h; higher = more signal, called active from +8 up or from −8 down.
Assay [7] is described as follows: S6 kinase pathway phospho-S6 level changes – cell-based, A549, cytoblot, luminescence, serum-stimulated, primary screen (AID 1158).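 Further: serum-stimulated A549 lung adenocarcinoma cells; signal is phosphorylated S6 detected by cytoblot immunostaining with HRP secondary.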 As to conditions: 5 h, higher = more signal.
Assay [8] deals with NADPH oxidase 2 (Homo sapiens) (UniProt P04839). As to the kind of experiment: compounds shifting NOX2 Amplex Red fluorescence – cell-based, HEK293-NOX2, PMA-stimulated, NOX inhibitor project, primary screen (AID 1159). Further: test concentration not given here. As to conditions: 45 min, higher = more signal, called active from +8 up or from −8 down.
Sequence of NADPH oxidase 2 (Homo sapiens) (P04839 whole entry, looked up): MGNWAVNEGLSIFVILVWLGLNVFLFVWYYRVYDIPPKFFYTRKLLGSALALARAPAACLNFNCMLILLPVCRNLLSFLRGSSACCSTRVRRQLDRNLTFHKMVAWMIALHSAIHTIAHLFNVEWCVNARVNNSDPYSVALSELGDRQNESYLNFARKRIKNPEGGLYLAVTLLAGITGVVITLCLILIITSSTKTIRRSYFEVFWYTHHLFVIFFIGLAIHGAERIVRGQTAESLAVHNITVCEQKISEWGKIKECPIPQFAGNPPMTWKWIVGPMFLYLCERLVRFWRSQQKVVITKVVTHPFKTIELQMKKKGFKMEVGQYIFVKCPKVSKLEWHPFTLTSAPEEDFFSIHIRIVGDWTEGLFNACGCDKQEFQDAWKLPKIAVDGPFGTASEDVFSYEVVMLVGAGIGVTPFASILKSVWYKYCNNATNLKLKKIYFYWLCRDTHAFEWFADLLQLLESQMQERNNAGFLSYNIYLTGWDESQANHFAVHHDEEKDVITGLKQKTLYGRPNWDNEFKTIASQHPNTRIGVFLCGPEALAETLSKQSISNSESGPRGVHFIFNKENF
In assay [9] the target is NADPH oxidase 4 (Homo sapiens) (UniProt Q9NPH5). The assay is described as follows: compounds shifting NOX4 Amplex Red fluorescence – cell-based, HEK293-NOX4, tetracycline-induced, NOX inhibitor project, primary screen (AID 1160). Particulars: HEK293-NOX4, Amplex Red H2O2 fluorescence, 45 min; higher = more signal, called active from +8 up or from −8 down.
Sequence of NADPH oxidase 4 (Homo sapiens) (Q9NPH5 whole entry, looked up): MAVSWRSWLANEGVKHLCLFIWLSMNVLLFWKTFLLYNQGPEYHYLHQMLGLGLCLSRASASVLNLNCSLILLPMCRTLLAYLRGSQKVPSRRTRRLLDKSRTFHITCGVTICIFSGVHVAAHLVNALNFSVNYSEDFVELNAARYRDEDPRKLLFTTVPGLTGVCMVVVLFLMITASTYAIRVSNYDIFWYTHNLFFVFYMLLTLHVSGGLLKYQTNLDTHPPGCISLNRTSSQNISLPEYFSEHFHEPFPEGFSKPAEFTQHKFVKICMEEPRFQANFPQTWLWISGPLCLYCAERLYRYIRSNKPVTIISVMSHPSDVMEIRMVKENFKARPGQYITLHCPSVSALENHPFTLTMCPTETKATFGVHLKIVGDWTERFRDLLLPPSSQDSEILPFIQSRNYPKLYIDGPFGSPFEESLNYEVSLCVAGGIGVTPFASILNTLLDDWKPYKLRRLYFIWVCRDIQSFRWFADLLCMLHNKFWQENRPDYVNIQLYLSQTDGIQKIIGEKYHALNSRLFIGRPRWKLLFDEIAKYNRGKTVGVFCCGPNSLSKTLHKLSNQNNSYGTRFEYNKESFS
In assay [10] the target is NADPH oxidase 5 (Homo sapiens) (UniProt Q96PH1). As to the kind of experiment: compounds shifting NOX5 Amplex Red fluorescence – cell-based, HEK293-NOX5, NOX inhibitor project, primary screen (AID 1161). Particulars: HEK293-NOX5, ionomycin, 45 min, higher = more signal.
Sequence of NADPH oxidase 5 (Homo sapiens) (Q96PH1 whole entry, looked up): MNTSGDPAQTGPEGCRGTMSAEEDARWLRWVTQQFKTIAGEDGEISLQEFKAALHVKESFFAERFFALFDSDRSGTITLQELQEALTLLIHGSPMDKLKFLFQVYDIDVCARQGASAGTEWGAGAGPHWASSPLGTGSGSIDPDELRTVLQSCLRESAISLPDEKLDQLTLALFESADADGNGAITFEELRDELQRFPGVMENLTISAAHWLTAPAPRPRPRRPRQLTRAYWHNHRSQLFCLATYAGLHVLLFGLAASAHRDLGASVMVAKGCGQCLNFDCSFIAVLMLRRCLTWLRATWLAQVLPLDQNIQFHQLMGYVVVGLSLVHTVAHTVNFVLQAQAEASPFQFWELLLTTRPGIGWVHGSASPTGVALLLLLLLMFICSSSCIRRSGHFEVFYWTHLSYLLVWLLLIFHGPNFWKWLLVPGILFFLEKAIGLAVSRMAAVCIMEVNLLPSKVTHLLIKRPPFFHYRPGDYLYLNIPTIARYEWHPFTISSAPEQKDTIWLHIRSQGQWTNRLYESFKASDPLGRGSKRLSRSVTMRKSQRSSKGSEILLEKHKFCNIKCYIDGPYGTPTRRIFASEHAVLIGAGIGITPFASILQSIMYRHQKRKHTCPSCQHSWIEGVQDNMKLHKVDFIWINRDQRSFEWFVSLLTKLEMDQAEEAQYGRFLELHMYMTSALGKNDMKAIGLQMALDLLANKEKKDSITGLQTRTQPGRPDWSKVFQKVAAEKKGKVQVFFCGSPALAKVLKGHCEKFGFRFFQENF
Assay [11] can be described thus: compound effects on lung adenocarcinoma cell viability – A549, calcein-AM fluorescence, 48 h, basal, profiling panel (AID 1162). Further: test concentration not given here. Particulars: higher = more signal.
Assay [12] is described as follows: compound effects on differentiated 3T3-L1 adipocyte viability – cell-based, 3T3-L1 adipocytes, calcein-AM fluorescence, 48 h, basal, profiling panel (AID 1163). Further: test concentration not given here. Particulars: 3T3-L1 adipocytes viability, higher = more signal.
Assay [13] in a line: compound effects on hepatocellular carcinoma cell viability – HepG2, calcein-AM fluorescence, 48 h, basal, profiling panel (AID 1164). Further: test concentration not given here. As to conditions: higher = more signal.
Assay [14] is described as follows: compound effects on multiple myeloma cell viability – MM1S, calcein-AM fluorescence, 48 h, basal, profiling panel (AID 1165). Further: test concentration not given here. As to conditions: higher = more signal.
A short description of assay [15]: calcein-AM signal in unstimulated myeloma cells – cell-based, calcein-AM fluorescence, 48 h, PK04 Diversity Set, profiling panel (AID 1166).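 Further: cells grown under basal conditions without added stimulus; test concentration not given here.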 Particulars: RPMI8226 myeloma viability, higher = more signal.
Assay [16] in a line: JC-1 mitochondrial signal, unstimulated HepG2 cells – cell-based, JC-1 fluorescence, 24 h, 100 nL compound, profiling panel (AID 1167). Further: test concentration not given here. As to conditions: HepG2 mitochondrial potential, higher = more signal.
A short description of assay [17]: JC-1 mitochondrial signal, unstimulated adipocytes – cell-based, JC-1 fluorescence, 3T3-L1 adipocytes, 24 h, 100 nL compound, profiling panel (AID 1168). Further: test concentration not given here. Particulars: JC-1 mitochondrial fluorescence, higher = more signal, called active from +8 up or from −8 down.
A short description of assay [18]: JC-1 mitochondrial signal, unstimulated myeloma cells – cell-based, JC-1 fluorescence, RPMI8226, 24 h, 100 nL compound, profiling panel (AID 1169). Further: test concentration not given here. As to conditions: JC-1 mitochondrial potential fluorescence, higher = more signal.
Assay [19] is described as follows: JC-1 mitochondrial signal, unstimulated MM1S myeloma – cell-based, JC-1 fluorescence, 24 h, 100 nL compound, profiling panel (AID 1170). Further: test concentration not given here. As to conditions: MM1S mitochondrial potential, higher = more signal.
Assay [20] in a line: resazurin metabolic signal in A549 cells – cell-based, resazurin fluorescence, 24 h, PK04 Diversity Set, profiling panel (AID 1171). Further: test concentration not given here. As to conditions: A549 viability, higher = more signal, called active from +8 up or from −8 down. On the technique in general: Resazurin is reduced to fluorescent resorufin, in cell work by metabolically active cells.

In the case of `CO[C@@H]1COC(=O)[C@@H]2CCCN2C(=O)[C@@H](C)COC(=O)CC=C[C@H]1C`, the z-score was -0.481 (inactive) in [1]; 0.202 (inactive) in assay [3]; -0.116 (inactive) in assay [4]; 0.601 (inactive) in assay [5]; 0.0246 (inactive) in [6]; -0.641 in assay [7]. The z-score in assay [8] is -0.48 (inactive); in assay [9], 0.393 (inactive); in assay [10] it was 0.0919; in assay [11] it was -1.06; in [12] it was -0.11; in assay [13], -0.321. The z-score is 0.0099 in [14]; -0.748 in [15]; -0.2 in assay [16]; -1.49 (inactive) in [17]; -0.0504 in [18]; -0.684 in assay [19]. Also, the z-score in assay [20] is 0.948 (inactive). In [2], this compound came in with a composite z-score of 0.0553.

Consider `CC(C)CON=C1C[C@@H](O)[C@@H](O)[C@@H]2[C@@H]3C(=O)N(C(C)(C)C)C(=O)[C@@H]3CC[C@H]12`, for which the z-score in [1] was 0.288 (inactive); in assay [3], 0.221 (inactive); in assay [4] it was -0.239 (inactive); in assay [5] it was -0.814 (inactive); in assay [6], -0.089 (inactive); in assay [7] it was -0.382. Further, the z-score is 1.47 (inactive) in [8]; 0.594 (inactive) in [9]; 0.325 in assay [10]; 0.539 in assay [11]; -0.519 in assay [12]; -0.248 in assay [13]. Moreover, the z-score is 0.246 in assay [14]; 0.0151 in assay [15]; -0.772 in [16]; -0.697 (inactive) in [17]; -0.369 in [18]; -0.465 in assay [19]. Besides, the z-score in assay [20] was -0.77 (inactive). In addition, the composite z-score in assay [2] is -0.0162.

For `COC(=O)CC=C[C@@H](C)[C@@H](C=NOC(C)CN1CCCc2nc(C)c(C)cc21)OC` (stereo not given in full), the z-score was -0.4 (inactive) in assay [1]; 0.378 (inactive) in assay [3]; 0.633 (inactive) in assay [4]; -0.17 (inactive) in assay [5]; 0.538 (inactive) in assay [6]; -0.77 in assay [7]. The z-score in [8] is -0.0618 (inactive); in assay [9], -0.14 (inactive); in assay [10], 0.372; in assay [11], 0.756; in assay [12] it was -0.274; in [13], 0.125. Moreover, the z-score in assay [14] is 0.0457; in assay [15] it was 0.142; in [16] it was -0.16; in [17], 0.111 (inactive); in assay [18] it was -0.194; in assay [19], -0.259. Also, the z-score in assay [20] was -0.399 (inactive). Also, the composite z-score in [2] is -0.202.

In the case of `Cc1cc2c(nc1C)CCCCN2CC(C)ON=C1[C@H]2CCn3c(=O)n(-c4ccccc4)c(=O)n3[C@H]2[C@H](O)[C@@H]2O[C@H]12` (stereo not given in full), the z-score in [1] is 1.03 (inactive); in assay [3], 0.683 (inactive); in [4] it was 0.0165 (inactive); in assay [5], 0.417 (inactive); in assay [6], 0.122 (inactive); in [7], 0.0162. Further, the z-score was -1.86 (inactive) in assay [8]; -0.0659 (inactive) in [9]; 0.168 in [10]; -0.333 in assay [11]; -0.0663 in assay [12]; 0.305 in assay [13]. Also, the z-score in assay [14] is -0.767; in [15], -1.21; in assay [16], -0.439; in assay [17], -0.521 (inactive); in assay [18], 0.407; in assay [19], -0.974. Also, the z-score in [20] is -1.53 (inactive). The compound further registered a composite z-score in [2] of -0.0536.

As to `CO[C@H]1COC(=O)[C@@H](Cc2ccccc2)NC(=O)[C@@H](C)COC(=O)CCC[C@@H]1C`, the z-score in assay [1] is 0.558 (inactive); in [3], -1.19 (inactive); in assay [4] it was -1.66 (inactive); in [5], -0.155 (inactive); in assay [6], -2.21 (inactive); in [7], 0.781. Also, the z-score in assay [8] was -0.785 (inactive); in [9], 0.533 (inactive); in assay [10], 0.789; in [11], 0.704; in [12], 0.0955; in assay [13] it was 0.577. Further, the z-score is -0.267 in assay [14]; -0.283 in assay [15]; -0.212 in assay [16]; 0.00303 (inactive) in assay [17]; -0.161 in assay [18]; -1.23 in [19]. The z-score in assay [20] was 0.6 (inactive). This compound also returned a composite z-score in [2] of -0.309.
